Assay outcomes: PubChem BioAssay, several laboratories
This is a sample that favours compounds with a hit; in the whole collection about 1.9% have one here.
Neddyl block – inhibitors of human cullin neddylation; 360,000 compounds, 0.58% hits; inhibition, % at 25 µM; TR-FRET cullin neddylation, biochemical; P61081+Q13564; in the data active = inhibition above about 36%
Target sequence (P61081 whole entry, looked up): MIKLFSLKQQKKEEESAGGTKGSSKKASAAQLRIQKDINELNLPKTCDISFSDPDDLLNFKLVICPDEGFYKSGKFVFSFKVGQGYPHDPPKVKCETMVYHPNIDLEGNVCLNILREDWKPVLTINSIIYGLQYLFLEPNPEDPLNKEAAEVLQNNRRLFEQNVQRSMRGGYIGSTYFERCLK
Target sequence (Q13564 whole entry, looked up): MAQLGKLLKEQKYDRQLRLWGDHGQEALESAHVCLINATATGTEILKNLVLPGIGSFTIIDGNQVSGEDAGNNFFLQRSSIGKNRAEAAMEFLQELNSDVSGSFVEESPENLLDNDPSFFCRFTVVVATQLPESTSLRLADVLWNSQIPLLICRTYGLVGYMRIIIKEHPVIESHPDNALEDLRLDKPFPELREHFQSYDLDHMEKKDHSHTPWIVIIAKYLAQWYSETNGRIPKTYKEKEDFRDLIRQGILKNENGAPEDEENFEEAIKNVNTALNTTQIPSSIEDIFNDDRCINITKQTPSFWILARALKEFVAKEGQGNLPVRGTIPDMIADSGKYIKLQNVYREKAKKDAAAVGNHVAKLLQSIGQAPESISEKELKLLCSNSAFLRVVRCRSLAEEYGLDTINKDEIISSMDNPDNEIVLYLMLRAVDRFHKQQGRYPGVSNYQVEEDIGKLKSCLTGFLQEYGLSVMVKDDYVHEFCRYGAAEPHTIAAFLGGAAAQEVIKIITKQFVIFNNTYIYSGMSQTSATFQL
dFosB activator – enhances mouse delta FosB homodimer DNA binding | P13346 | purified delta FosB, TAMRA-CDK5 oligo fluorescence polarization; percent of positive-control signal above neutral wells | activation, % at 25 µM | 340,000 compounds, 0.99% hits;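 active = mean activation above about 17%, with every replicate also reaching it, limit read from the data, passing the limit was not always enough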
GSIS activator – GLuc luminescence reporter in INS-1E cells, primary screen for activators of glucose-dependent secretion of insulin | INS-1E GLuc reporter insulin secretion, 2-3 h | activation, % at 16.6 µM | 370,000 compounds, 0.61% hits | AID 743287;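 active = lowest replicate activation of at least 40%, so every replicate reaches that level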;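 note: 0% = median of neutral control wells and 100% = median of IBMX positive control wells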
Bfl-1 A1 inh – inhibitors of the anti-apoptotic protein A1, read as caspase activation. 330,000 compounds, 0.066% hits. caspase activation, % (concentration not given with the values). MEF A1-2A-BIM cells, Caspase-Glo 3/7 luminescence, 3 h; percent of clofoctol response, vehicle zero. AID 2462;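 active = over half of replicate activation scores above 10%, or exactly half above 10 with the replicate mean above 10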
Vif inh – inhibitors of HIV Vif | HEK293T cells, Vif self-association by quenched fluorescence, imaging, 24 h | inhibition, % at 7.49 µM | 340,000 compounds, 0.35% hits | AID 602346; in the data active = inhibition above about 50%, passing the limit was not always enough
Neddyl inh conf – cullin neddylation inhibition, confirmation; shares compounds with Neddyl block; TR-FRET cullin neddylation biochemical assay; calls only at 25 µM; 1,800 compounds, 13% hits; in the data active = inhibition above about 40%;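 note: neddylation substrate is the cullin 1 ring ligase complex with SKP2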
* = called active by the depositor; i = inactive; ? = inconclusive; / = not tested or not shown; + = active, no number.

SMILES	Neddyl block	dFosB activator	GSIS activator	Bfl-1 A1 inh	Vif inh	Neddyl inh conf
CCN=C1NC(c2cccc(Cl)c2)C(C(=O)OC)=C(C)N1Cc1ccc(C(F)(F)F)cc1 (stereo not drawn)	/	/	2.2	/	/	/
C=CC(=O)Nc1cccc(Nc2nc(N[C@H]3CC[C@H](N(C)C)CC3)nc3c2ncn3C(C)C)c1	26.9	22.0*	/	/	0.1	/
C[C@@H]1CN([C@H](C)CO)C(=O)c2cc(NS(C)(=O)=O)ccc2O[C@H]1CN(C)CC1CCCCC1	/	/	-5.2	/	/	/
COc1cccc(/C=C/C(=O)OCC(=O)NCCC2=CCCCC2)c1OC	41.1*	-8.1	6.8	0.9	-5.3	i
COc1ccc(NC(=O)NNC(=O)c2ccc3ccccc3c2O)c(OC)c1	43.9*	-0.3	-8.4	1.3	-8.9	i
CC(C)c1cc(NCCN2CCOCC2)n2c(nc3ccccc32)c1C#N	37.7*	-10.9	19.1	/	14.3	i
COc1ccc2oc(C(=O)OCC(=O)N(Cc3ccccc3)C(C)C)c(C)c2c1	43.9*	-8.0	-35.4	0.1	-4.3	i
COCC(=O)N1CCCCN2[C@H](CO)[C@H](c3ccc(-c4cccc(C)c4)cc3)[C@H]2C1	/	/	5.8	/	/	/
O=C(c1cc2ccccc2o1)N(Cc1nnc(-c2ccccc2Cl)o1)C1CC1	-0.3	-6.3	-5.2	0.1	-5.6	/
Cc1nc(Nc2cccc(C(C)O)c2)c2nnn(Cc3ccccc3F)c2n1 (stereo not drawn)	40.0*	-17.2	-17.3	0.0	-10.1	i
Cc1ccc(NC(=O)c2ccc(-c3nn(C)c(=O)c4ccccc34)cc2)cc1	-23.6	5.1	-21.0	-0.3	-7.7	/
COc1cccc(OC)c1-c1nnc(-c2cn(C)c3ccccc23)o1	44.8*	1.8	/	-0.3	/	i
COc1ccc(C(CC(=O)N2CCN(c3ccccc3)CC2)c2c(OC)cc(OC)c3ccc(=O)oc23)cc1 (stereo not drawn)	33.3*	-9.9	-2.9	2.0	-1.6	i
CNC(=O)COC(=O)c1ccc(-c2nc3ccccc3s2)s1	40.5*	-8.7	12.8	-9.4	12.1	i
Cn1c(NC(=O)c2cc(-c3ccc4c(c3)OCO4)nc3ccccc23)cc(=O)n(C)c1=O	10.2	2.1	/	-1.3	5.6	/
Nc1ccc(-c2cc3ccccc3c(=O)o2)cc1	45.8*	-9.8	5.6	-9.5	-9.9	i
Cc1cccc(OCc2nnc(SCc3nc4ccccc4c(=O)[nH]3)o2)c1	-0.6	45.5*	/	0.0	23.9	/
Cc1cccc2cc(CN(CC3CCCO3)C(=O)NC3CCCCC3)c(=O)[nH]c12 (stereo not drawn)	1.6	-7.7	/	-1.1	68.5*	/
NC(=S)NN=C1CCCCCCCCCC1	-1.0	-0.6	54.7*	/	-0.5	/
Nn1cnnc1N/N=C/c1ccc(Cl)c([N+](=O)[O-])c1	-32.5	-5.2	-12.7	-0.1	-1.3	/
CNC[C@H]1Oc2ccc(NC(=O)NC(C)C)cc2CC(=O)N([C@@H](C)CO)C[C@@H]1C	/	/	22.4	/	/	/
CC(=O)c1ccc(-c2cnc3c(NC=O)cc(-c4ccc(C(=O)NC5CC5)cc4)cn23)cc1	48.4*	/	0.0	/	/	i
COc1cccc(/C=C/C(=O)OCC(=O)Nc2ccc(Cl)c(S(=O)(=O)N(C)C)c2)c1OC	44.4*	-8.8	17.8	0.3	-1.5	i
CCOC(=O)C1CCCN(c2cc(C)nc3cc(-c4ccc(F)cc4)nn23)C1 (stereo not drawn)	57.3*	-8.4	/	-0.3	-6.1	i
COc1ccc(NC(=O)N(C)C[C@@H]2Oc3ccc(NS(=O)(=O)c4cccs4)cc3C(=O)N([C@@H](C)CO)C[C@@H]2C)cc1	/	/	3.2	/	/	/
SMILES	Neddyl block	dFosB activator	GSIS activator	Bfl-1 A1 inh	Vif inh	Neddyl inh conf
C[C@@H]1CN([C@@H](C)CO)S(=O)(=O)c2ccc(-c3ccncc3)cc2O[C@H]1CN(C)C(=O)C1CCC1	/	/	6.9	/	/	/
O=C1C=C(c2cc3ccccc3s2)C[C@@H](c2ccc(Cl)cc2)C1	-26.3	-7.8	-1.2	-0.2	-2.3	/
CCC(=O)N1CCC2(CC1)CN(Cc1cc(F)ccc1F)[C@@H](CO)c1[nH]c3cc(OC)ccc3c12	/	/	-3.7	/	/	/
O=C(Oc1ccc(/C=N/NC(=O)c2ccccc2O)cc1)c1ccccc1	39.2*	4.5	-13.0	1.0	6.5	i
COc1ccc(-c2nc3ccc(C(=O)NCCCN4CCOCC4)cc3nc2-c2ccc(OC)cc2)cc1	45.6*	-26.6	3.2	0.3	9.9	i
O=C(NCCN1CCCC1)[C@H]1[C@H](CO)[C@H]2Cn3c(cccc3=O)[C@@H]1N2C(=O)c1ccccc1	/	/	-4.8	/	/	/
Cc1ccc(Nc2ncnc(-n3cccc3)n2)cc1Cl	-0.7	5.1	/	-0.5	-2.6	/
COc1cccc(NC(=O)N[C@@H]2C=C[C@@H](CC(=O)Nc3ccc(-c4ccccc4)cc3)O[C@H]2CO)c1	/	/	11.0	/	/	/
C[C@@H]1CN([C@H](C)CO)C(=O)c2cc(NS(C)(=O)=O)ccc2O[C@@H]1CN(C)Cc1ccc(Cl)c(Cl)c1	/	/	-15.5	/	/	/
Cc1csc(SCCn2c(N3CCN(c4ccccc4)CC3)nc3c2c(=O)[nH]c(=O)n3C)n1	2.2	3.7	/	-0.3	56.9*	/
COc1ccc2c3c(n(C)c2c1)[C@@H](CO)N(C(=O)c1ccccc1)CC31CCN(C(=O)c2ccccc2)CC1	/	/	-6.5	/	/	/
C[C@@H]1CN(C)C(=O)c2cc(NS(C)(=O)=O)ccc2O[C@H]1CN(C)S(C)(=O)=O	/	/	-8.1	/	/	/
CCN(CC(=O)Nc1c(C(=O)OC)[nH]c2ccc(Cl)cc12)c1ccc2c(c1)OCO2	3.6	-9.7	/	-0.9	-23.9	/
O=C(N/N=C/c1cccn1-c1ccc(O)cc1)c1cccc2ccccc12	45.5*	22.4*	-5.1	2.1	2.6	i
Cc1ccc(OCCCCN2CCC(C)CC2)c(Br)c1	0.9	-2.1	38.6	0.2	-3.2	/
O=C1NC(=O)c2cc3ccccc3cc21	48.0*	-6.8	20.4	1.9	11.3	+
Nc1nnc(N)c2ccccc12	39.5*	2.5	-1.8	-0.5	-1.9	i
C[C@@H]1CN([C@@H](C)CO)S(=O)(=O)c2ccc(-c3cncnc3)cc2O[C@H]1CN(C)C(=O)Cc1ccccc1	/	/	3.1	/	/	/
Cc1ccc(C(=O)N/C(=C/c2ccc(-c3ccc(Br)cc3)o2)C(=O)NC2CCS(=O)(=O)C2)cc1 (stereo not drawn)	47.5*	-11.2	0.4	0.2	2.9	i
Cc1cccc(Nc2nc(NCCCN3CCOCC3)nc(N)c2[N+](=O)[O-])c1	-44.6	36.9*	/	0.1	0.4	/
Cc1ccc(S(=O)(=O)NCCc2cc3ccc(C)cc3[nH]c2=O)cc1	-0.8	-17.9	7.8	0.9	-12.3	/
CCCNC(=O)N1C[C@@H]2[C@H](c3ccccc31)[C@@H](CO)N2CC1CCCCC1	/	/	-3.1	/	/	/
Cc1cc(C)c(S(=O)(=O)N2CCN(S(=O)(=O)N3CCOCC3)CC2)c(C)c1	-6.1	3.6	2.7	0.9	67.6*	/
CCOC(=O)c1cccc(-c2ccc(C=O)o2)c1	-12.7	-5.9	48.5*	0.4	-2.1	/
CC1(C)CC(=O)C2=C(C1)c1c(ccc3ccccc13)NC2c1ccc(Br)o1 (stereo not drawn)	42.6*	-7.1	/	?	-27.3	i
CS(=O)(=O)Nc1ccc2c(c1)[C@@H]1C[C@@H](CC(=O)NCc3ccc(-c4ccccc4)cc3)O[C@H](CO)[C@@H]1O2	/	/	-2.2	/	/	/
